Assay results reported in PubChem BioAssay (EPA / NIEHS).
Results filed as inconclusive are left out. The source made the active and inactive calls. Rule for the calls: active = hit-call score of the fitted dose curve at least 0.9, where 1 is the maximum; inconclusive = response in the unintended direction; inactive = score below 0.9.

Target: Nuclear receptor subfamily 1 group I member 2 (Homo sapiens) (UniProt O75469)
Test: NVS_NR_hPXR: NovaScreen (NVS) Nuclear Receptor Binding Assay for human Pregnane X Receptor (PXR) (AID 2283365);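 note: a drop in FRET signal versus DMSO baseline means the compound binds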
Description: NVS_NR_hPXR is a biochemical, single-readout assay that uses extracted gene-proteins in a cell-free assay. Measurements were taken 2 hours after chemical dosing in a 384-well plate.NVS_NR_hPXR is one of one assay component(s) measured or calculated from the NVS_NR_hPXR assay. It is designed to make measurements of fluorescent resonance energy transfer, a form of binding reporter, as detected with fluorescent resonance energy transfer signals by Time-Resolved Fluorescence Resonance Energy Transfer (TR-FRET) technology.Data from the assay component NVS_NR_hPXR was analyzed into 1 assay endpoint. This assay endpoint, NVS_NR_hPXR, was analyzed in the positive analysis fitting direction relative to DMSO as the negative control and baseline of activity. Using a type of binding reporter, loss-of-signal activity can be used to understand changes in the binding as they relate to the gene NR1I2. Furthermore, this assay endpoint can be referred to as a primary readout, because the performed assay has only produced 1 assay endpoint. To generalize the intended target to other relatable targets, this assay endpoint is annotated to the nuclear receptor intended target family, where the subfamily is non-steroidal.
Binding assays used specific radioligands (tritiated, iodinated) with non-radioactive competitive displacement ligands in agonist or antagonist protocols (as indicated) and various reference compounds and inhibitors to titrate specific binding to receptors and transporters. Most enzyme assays (CYPs, kinases, phosphatases, proteases, HDACs) used recombinant protein and specific substrates (fluorescence mostly, some colorimetric and radioactive) and inhibitors, followed by a biochemical separation of substrate and product. All assays for the biochemical HTS were initially run in duplicate at a single concentration (10 uM for CYP450 assays and 25 uM for all others). […] Each assay was run with positive and negative controls, and concurrent controls on every plate. The follow-up (secondary) screen tested active chemical-pairs in concentration series, as well as a few additional assays not tested in the primary screen, some selected negative inactives, and several cases re-run in the concentration series for confirmatory purposes.

Sequence of Nuclear receptor subfamily 1 group I member 2 (Homo sapiens) (O75469 whole entry, looked up): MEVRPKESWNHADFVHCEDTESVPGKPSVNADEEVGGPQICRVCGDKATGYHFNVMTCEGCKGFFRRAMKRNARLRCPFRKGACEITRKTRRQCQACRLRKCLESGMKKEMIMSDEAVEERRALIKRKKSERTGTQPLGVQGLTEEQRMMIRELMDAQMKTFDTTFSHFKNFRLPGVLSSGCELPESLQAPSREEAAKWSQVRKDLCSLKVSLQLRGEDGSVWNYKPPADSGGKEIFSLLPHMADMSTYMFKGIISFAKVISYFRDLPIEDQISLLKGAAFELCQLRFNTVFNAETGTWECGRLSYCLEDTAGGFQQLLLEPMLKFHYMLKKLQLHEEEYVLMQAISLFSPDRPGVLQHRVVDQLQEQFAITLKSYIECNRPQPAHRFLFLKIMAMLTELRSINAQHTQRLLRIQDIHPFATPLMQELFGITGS

SMILES | outcome | AC50
CCCCCCCC[Si](OCC)(OCC)OCC | inactive | –
NC(=O)c1nc(-c2cccc(-c3cc(F)ccc3OCC(F)(F)C(F)(F)F)c2)n[nH]1 | inactive | –
CN(C[C@@H](CC[N+]12CCC(C3CCCCC3)(CC1)CC2)c1ccc(Cl)c(Cl)c1)C(=O)c1cc(C(F)(F)F)cc(C(F)(F)F)c1 | – | 25 µM (active)
O=c1c(-c2ccc(O)cc2)coc2cc(O)cc(O)c12 | inactive | –
CN(C)c1ccc(C(=C2C=CC(=[N+](C)C)C=C2)c2ccc(N(C)C)cc2)cc1 | – | 6.47 µM (active)
C[C@]12CC[C@@H]3c4ccc(O)cc4CC[C@H]3[C@@H]1CC[C@H]2O | inactive | –
O=CCCCC=O | inactive | –
Oc1ccccc1 | inactive | –
CCN(CC)C(=O)c1cc(S(=O)(=O)Cc2ccccc2)c(N2CCC(c3ccccc3)CC2)cc1N(CC)CCN(C)C | – | 15.4 µM (active)
CC1(C)NC(=O)N(c2ccc([N+](=O)[O-])c(C(F)(F)F)c2)C1=O | inactive | –
Clc1ccccc1C(c1ccccc1)(c1ccccc1)n1ccnc1 | inactive | –
NCc1cccc(C2CCN(C(=O)c3ccc(C#Cc4ccccc4F)o3)CC2)c1 | – | 7.85 µM (active)
O=C(O)Cc1cc(I)c(Oc2ccc(O)c(I)c2)c(I)c1 | inactive | –
O=C1CCC(C2CCCCC2)CC1 | inactive | –
CCCCOC(=O)c1ccc(O)cc1 | inactive | –
